# An excerpt weighted towards active compounds, which were near 11% of everything screened.
# Sm TGR block = qHTS Assay for the Inhibitors of Schistosoma Mansoni Peroxiredoxins. Schistosoma mansoni thioredoxin glutathione reductase (TGR), Q962Y6. purified TGR, DTNB reduction, TNB absorbance 405 nm. Potency, µM (series often up to 114 µM), without a hit: at the highest dose activity change, negative = inhibition, usual class: inhibitors. 360,000 compounds, 3% hits. AID 485364, 2010; further: potency means the concentration at half of the fitted maximal effect; on the % scale 0 is the no-effect control and ±100 the full control effect; nearly all actives have a fitted effect of over 60% in size
#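 First, TGR (20 nM dispensed) and NADPH were mixed with compound. Second, a 15 min room-temperature incubation followed. Third, further NADPH and then DTNB were added to start the reaction. Finally, TNB absorbance was monitored kinetically.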
# Pf growth 96h = Primary qHTS for delayed death inhibitors of the malarial parasite plastid, 96 hour incubation | 320,000 compounds, 6.9% hits | AID 504834, 2011 | P. falciparum luciferase reporter growth, 96 h | Potency, µM (doses to about 28.7 µM), inactives show top-dose activity change, negative = inhibition, hits mostly inhibitors; further: potency means the concentration at half of the fitted maximal effect; on the % scale 0 is the no-effect control and ±100 the full control effect
#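 Plates of compound plus infected erythrocytes (2% hematocrit, 0.05% parasitemia final) incubate 96 hours, 37 C, 5% CO2. Detection reagent added; reduced luminescence from the parasites' luciferase reporter flags inhibition.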
# Pf growth 48h = Primary qHTS for delayed death inhibitors of the malarial parasite plastid, 48 hour incubation; P. falciparum luciferase growth in erythrocytes, 48 h; AID 504832, 2011; 310,000 compounds, 5.9% hits; Potency, µM (titrated, usually from 28.7 µM), for the others: at the top dose activity change, negative = inhibition, most hits filed as inhibitors; further: potency means the concentration at half of the fitted maximal effect; on the % scale 0 is the no-effect control and ±100 the full control effect
#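 Growth was read as firefly luciferase luminescence after a 48 h, 37 C, 5% CO2 exposure of compounds to reporter-bearing P. falciparum cultures (0.1% parasitemia, 2% hematocrit final) in Albumax-supplemented RPMI 1640.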
# NS1 function inh = qHTS Assay for Inhibitors of Influenza NS1 Protein Function | Potency, µM (titrated, usually from 46.1 µM), for inactives: top-dose activity, positive = more growth | 270,000 compounds, 0.4% hits; calls by dose curve; further: potency means the concentration at half of the fitted maximal effect; actives are rising curves; nearly all actives have a fitted effect of over 50% in size
#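 Read-out: OD600 growth recovery of NS1-expressing budding yeast. Cells grown overnight at 30C in -URA glucose medium, washed, resuspended and diluted 1:100 in 2% galactose assay medium, pH 6.0. Same strain lacking NS1 served as positive control.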
# AMA1-RON2 inh = qHTS for Inhibitors of AMA1-RON; Towards Development of Antimalarial Drug Lead: Primary Screen; AID 720542, 2013; Plasmodium falciparum AMA1 (3D7) - RON2 peptide interaction; Potency, µM (series often up to 58.2 µM), for inactives: at the highest dose activity change, negative = inhibition, hits mostly inhibitors; AlphaScreen AMA1-biotinylated RON2 peptide binding; 360,000 compounds, 0.2% hits;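 further: potency means the concentration at half of the fitted maximal effect; 0% = vehicle wells and -100% = peptide control; nearly all actives have a fitted effect of over 45% in size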
#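 AMA1 (3D7) with his tag at 25 nM final met compounds first, then biotinylated RON2 peptide at 25 nM; detection used donor plus acceptor beads, 10 µg/mL apiece, read by AlphaScreen after 30 min at room temperature.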
# NS1 inh valid = Assay for Inhibitors of Influenza NS1 Protein Function: Hit Validation | AID 492980, 2010 | shares compounds with NS1 function inh | 1,400 tested, under 10 active | activity change, negative = inhibition, % at 32.9 µM | influenza NS1 function cell assay, 15-point titration; calls by dose curve; further: 0% is about no effect
# * hit, by the source's call; ? = inconclusive; / = no result shown; [ ] = another dose, or the depositor's remark. Unless noted, the call rests on the fitted dose curve; in most records, active means well fitted curve in the direction sought with a large enough effect; inconclusive means small, poorly fitted or top-dose-only effect, or another doubt; inactive means no such curve, though single readings can be large; an effect the other way counts as inactive or inconclusive.
SMILES,Sm TGR block,Pf growth 96h,Pf growth 48h,NS1 function inh,AMA1-RON2 inh,NS1 inh valid
COc1cccc(-c2cc(=O)c3cc(NC(=O)c4ccc(N(C)C)cc4)ccc3[nH]2)c1,-1%,13µM*,10µM*,13µM*,-16%,2
CC1(C)OC(=O)C(=CNCC(O)c2ccccc2)C(=O)O1 (stereo not given),3%,?,?,16µM*,-1%,-3
CN(C)c1ccc(C(=O)OCC(=O)N2CCOCC2)cc1,12%,121%,0%,?,16%,3
Cc1cc(N2C(=O)C(O)=C(C(=O)c3ccc(C)o3)C2c2cccs2)no1 (stereo not given),?,?,-5%,11µM*,?,-26
Cc1cccc(C(=O)Oc2ccccc2/C=N/NC(=O)c2ccc(NC(=O)C(C)(C)C)cc2)c1,7%,?,?,20µM*,4%[11.6 µM],32
CC/C(=N\NC(=O)c1ccc(CN(C)S(=O)(=O)c2ccc(C)cc2)cc1)c1ccc(OC(F)F)cc1,2%,0%,3%,?,10%,14
C=CCn1c(-c2oc3nc(-c4ccccc4)cc(-c4ccccc4)c3c2N)n[nH]c1=S,7%,?,?,1.1µM*,60%,-7
COC(=O)Cc1[nH]nc2c1C(c1ccc(O)c(OC)c1)C(C#N)=C(N)O2 (stereo not given),-31%,6%,7%,10µM*,41%,?
Cc1ccc(-c2ccc(/C=N/NC(=O)Cc3nnc(N)s3)o2)cc1Cl,4%,-6%,17%,?,57%,28
O=C(Cc1cccc2ccccc12)N/N=C/c1ccc(Sc2nc3ccccc3s2)o1,4%,?,?,10µM*,9%,11
COc1ccccc1NC(=O)C/C(N)=N/O,-1%,-7%,/,13µM*,36%,17
Cc1nn(-c2cc(N3CCOCC3)ccc2N)c(=O)c2ccccc12,1%,-5%,-12%,14µM*,-8%,13
COC(=O)/C(C#N)=C/c1c(N2CCN(Cc3ccc4c(c3)OCO4)CC2)nc2c(C)cccn2c1=O,7%,?,?,3%,-3%,/
COc1cccc(C2C(C#N)=C(N)N(N(C)C)C3=C2C(=O)CCC3)c1 (stereo not given),2%,-25%,0%,6%,3%,/
CC1CCN(S(=O)(=O)c2ccc3c(c2)N(CC(=O)NCCCOC(C)C)C(=O)CO3)CC1,-8%,6%,1%,?,-5%,-24
Cc1cc(N2CCCC2)nc(-c2ccccc2O)n1,5%,-3%,27%,0.71µM*,16%,-23
COc1ccc(C(c2nnnn2Cc2ccccc2)N2CCC3(CC2)C(=O)NCN3c2ccccc2)cc1 (stereo not given),/,/,/,/,-18%,/
Cc1cc2n(n1)CCC(=O)N2Cc1ccc(C(=O)Nc2ccc(Br)c(C)c2)cc1,9%,/,/,/,/,/
CC1CN(C(C)C)C(=S)NC1=O (stereo not given),/,/,/,/,14%,/
COc1cc([N+](=O)[O-])ccc1NC(=S)NC(=O)CC(C)(C)C,2%,8%,-18%,7%,-1%,/
CCCn1c(=O)c(Cc2ccccc2)c(O)c2ccccc21,1%,40%,-6%,?,3%,1
CC(=O)c1ccc(NC(=O)C(C)OC(=O)c2ccc(NS(=O)(=O)c3ccc(F)c(F)c3)cc2)cc1 (stereo not given),0%,?,-14%,11µM*,-3%[11.6 µM],16
Cn1c(/N=C/c2c(O)ccc3ccccc23)nc2ccccc21,10µM*,-3%,-16%,11µM*,-5%,?
C/C(=N\NC(=O)c1nnn(-c2nonc2N)c1CN(C)c1ccccc1)c1ccc(O)cc1,-6%,26%,5%,8%,48%,/
Cc1ccc2nc(-c3ccc(NS(=O)(=O)c4c(C)n(C)c(=O)n(C)c4=O)cc3)sc2c1,9%,231%,274%,7.9µM*,-6%,4
SMILES,Sm TGR block,Pf growth 96h,Pf growth 48h,NS1 function inh,AMA1-RON2 inh,NS1 inh valid
Cc1ccc(C(=O)NNC(=O)c2ccc3ccccc3c2)cc1,/,/,/,/,44%,/
CC(C)CC(C(=O)O)N1C(=O)C2C3CC(C2C1=O)C1C(c2ccccc2)c2sc(=O)[nH]c2SC31 (stereo not given),-12%,20%,14%,?,-10%[11.6 µM],36
CC(C)CC(=O)Nc1cc(-c2ccccc2F)nn1-c1ccccc1,1%,/,/,/,/,/
CCOc1ccc(CCNC(=O)COC(=O)c2ccc(C)c([N+](=O)[O-])c2)cc1OCC,5%,?,27%,1%,-2%,/
Cc1nc(C)c(-c2nnc(-c3ccc(C(C)(C)C)cc3)o2)cc1C(=O)NN,-11%,5%,?,10µM*,74%,29
Cc1cc2cc(CNC(=S)Nc3ccc(OC(F)(F)F)cc3)ccc2[nH]1,-2%,3%,1%,?,65%,16
Cc1ccc(CCNC(=O)c2nnc(CS(=O)(=O)c3ccccc3)o2)cc1,11%,45%,?,0%,-2%,/
COc1cc(/C=N/NC(=O)c2ccc(CN3C(=O)c4cccc5cccc3c45)cc2)cc(OC)c1O,0%,?,8.3µM*,13µM*,81%,18
C=CCCO[C@@H]1O[C@@H](C)[C@H](O)C[C@H]1O,-1%,23%,26%,/,-2%,/
COCC(=O)Nc1ccc2nc3n(c(=O)c2c1)CCCCC3,3%,-10%,16%,?,-11%,-5
CCc1c(C)c2cc(Cl)c(O)c(CN3CCCCC3)c2oc1=O,-15%,-21%,-2%,4%,1%,/
CSCC[C@H](NC(=O)[C@H](Cc1ccccc1)n1c(=O)[nH]c2ccccc2c1=O)C(=O)NCC1CCC(C(=O)O)CC1 (stereo not given in full),-1%,-20%,-3%,11µM*,-5%,13
CCC(CO)NC(=O)[C@@H]1C=C2c3cccc4[nH]cc(c34)C[C@H]2N(C)C1 (stereo not given in full),/,/,/,35µM*,/,4

# Source: PubChem BioAssay (National Center for Advancing Translational Sciences (NCATS))
